# Laboratory results as given in PubChem BioAssay.
# Entries with a potency or affinity are not part of this list. Calls of active or inactive are those of the source. The rule behind the calls is not given here.
# Biological target: Melanocortin receptor 4 (Homo sapiens) (UniProt P32245)
# Assay: MC4R antagonists, dose response, counter-screen for LGR2 antagonist project, cell-based, plate reader, cherry pick (AID 743444)
# Settings: MC4R-expressing cells, antagonist mode; series mostly up to 35 µM
row,Compound,outcome
1,COc1ccc(CCNC(=O)C2CCN(S(=O)(=O)c3ccc(Cl)cc3)CC2)cc1OC,inactive
2,COc1ccc(S(=O)(=O)N2CCOCC2)cc1NC(=O)COc1ccc(C)cc1,inactive
3,Cc1ccc2nc(C(F)(F)F)c(C#N)c(N)c2c1,inactive
4,CCOc1cccc2sc(Nc3nc4ccc(NC(C)=O)cc4s3)nc12,inactive
5,COC(=O)c1ccc(Nc2cc(C)nc3ccc(C)cc23)cc1,inactive
6,CCCCOc1cc(NCc2ccccc2)c2ncn(C(C)C)c2c1,inactive
7,CCOC(=O)c1c(C)n(C)c2ccc(OCC(O)CNCCc3ccccc3)cc12 (stereo not drawn),inactive
8,Cn1c(=O)c2cc(NC(=O)NCc3ccccc3)ccc2n1C/C=C/c1ccccc1,inactive
9,COc1ccc(C(=O)CC(Sc2ccccc2N)c2ccc(OC)cc2)cc1 (stereo not drawn),inactive
10,COc1cc(/C=N/Nc2nc(C)nc3c2cnn3-c2ccccc2)ccc1O,inactive
11,O=C(CSc1ncnc2[nH]ncc12)Nc1nc(-c2ccc(F)c(F)c2)cs1,inactive
12,Cc1ccc(S(=O)(=O)Nc2ccc3c(c2)C(=O)N([C@H](C)CO)C[C@@H](C)[C@H](CN(C)S(=O)(=O)c2cccs2)OCCCC[C@@H](C)O3)cc1,inactive
13,O=C(Cn1ncc(Cl)c(Cl)c1=O)N1CCOCC1,inactive
14,O=C(C[C@@H]1C[C@H]2c3cc(NC(=O)c4ccc5c(c4)OCO5)ccc3O[C@H]2[C@@H](CO)O1)NCc1ccc(Oc2ccccc2)cc1,inactive
15,C[C@@H]1CN([C@H](C)CO)C(=O)Cc2cc(NC(=O)CCC(F)(F)F)ccc2O[C@@H]1CN(C)CC1CCCCC1,inactive
16,CCOCCCn1c(SCc2nc3ccccc3s2)nc2ccccc2c1=O,inactive
17,Cc1cccc(Cn2ncc(Cl)c(Cl)c2=O)c1,inactive
18,COc1ccccc1CN(C)C[C@@H]1OCc2cnnn2CCCC(=O)N([C@H](C)CO)C[C@H]1C,inactive
19,CC(C)c1ccc2c(c1)C(N1CCNCC1)Cc1ccc(F)cc1S2 (stereo not drawn),inactive
20,CNCc1ccccc1Sc1ccc(O)c(O)c1,inactive
21,C[C@H]1CCCCO[C@@H](CN(C)C(=O)Nc2ccc(C(F)(F)F)cc2)[C@@H](C)CN([C@@H](C)CO)C(=O)c2cc(NC(=O)CCC(F)(F)F)ccc2O1,inactive
22,O=C(CSc1nc2ccccc2[nH]1)Nc1nc(-c2cccc(Br)c2)cs1,inactive
23,CCOc1cc(/C=C/C(=O)Nc2ccc(C(=O)NCCN(CC)CC)cc2)ccc1OCC(C)C,inactive
